Source: PubChem BioAssay (NCI)
This is part of a sample that, as a whole, favours compounds with a hit. Of some 83,000 tested, about 20% had one in any assay.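 Results are percent growth after 48 hours of single-concentration exposure. 100 means growth as in untreated cells, lower positive values show inhibition; negative values down to -100 show cell death.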 Active and inactive are the calls of the source. How the source made its calls: active means growth percent below 10; inactive means the rest.

Tests used:
Assay in all cases: NCI-60 one-dose screen, 48 h (100 = growth as untreated, 0 = no growth, -100 = all killed)
Conditions in all cases: 10 µM unless noted
T-47D breast = tested on: T-47D breast
BT-549 breast = tested on: BT-549 breast
SW-620 colon = tested on: SW-620 colon
MCF7 breast = tested on: MCF7 breast
HCT-116 colon = tested on: HCT-116 colon
HCC-2998 colon = tested on: HCC-2998 colon
KM12 colon = tested on: KM12 colon
MDA-MB-435 melanoma = tested on: MDA-MB-435 melanoma

Measured: growth

CCN(CC)Cc1c(-c2cccc(OC(F)(F)F)c2)[nH]c2ccc(N3CCCC3)cc2c1=O
inactive: T-47D breast 103% | BT-549 breast 87.7% | SW-620 colon 92.3% | MCF7 breast 78.4% | HCT-116 colon 101% | HCC-2998 colon 87% | KM12 colon 95.9%

CC(=O)Nc1ccc(NC(=O)Nc2cccc(-c3nc(-c4ccc(NC(=O)c5cccnc5)cc4Cl)no3)c2)cc1C(F)(F)F
active: T-47D breast -43.7% | BT-549 breast -29.9% | SW-620 colon -62.8% | MCF7 breast -61.3% | HCT-116 colon -47.4% | HCC-2998 colon -77.6% | KM12 colon -46.2%

CCC(=O)Nc1cc(Nc2cc(NC3CC3)n3ncc(C#N)c3n2)ccc1C
inactive: BT-549 breast 29.5% | SW-620 colon 17.4% | HCT-116 colon 19.2% | HCC-2998 colon 41.6% | KM12 colon 32.5%
active: T-47D breast 6.41% | MCF7 breast 3.83%

O=S(=O)(Nc1ccc2c(c1)OC(F)(F)O2)c1ccc(-c2cnc(C3CC3)o2)cc1
inactive: T-47D breast 31.6% | BT-549 breast 52.1% | SW-620 colon 23.7% | MCF7 breast 19.9% | HCT-116 colon 23.7% | HCC-2998 colon 72.8% | KM12 colon 30.9%

O=S(=O)(Nc1ccc(C2CC2)cc1)c1ccc(-c2cnc(C3CC3)o2)cc1
inactive: T-47D breast 51.5% | BT-549 breast 76.3% | SW-620 colon 33.8% | MCF7 breast 33.3% | HCT-116 colon 48.5% | HCC-2998 colon 91.1% | KM12 colon 48.3%

O=S(=O)(Nc1ccc(I)c(Cl)c1)c1ccc(-c2cnc(C3CC3)o2)cc1
inactive: T-47D breast 26.9% | BT-549 breast 57.1% | SW-620 colon 15.3% | MCF7 breast 17% | HCT-116 colon 26.6% | HCC-2998 colon 59.1% | KM12 colon 32%

CC(=O)Oc1ccc(CCN2C(=O)CSC2=S)cc1
inactive: T-47D breast 41.2% | BT-549 breast 95.9% | SW-620 colon 47.1% | MCF7 breast 33.3% | HCT-116 colon 75.6% | HCC-2998 colon 108% | KM12 colon 22.3%

CC(C)=CCc1c(O)c(CC=C(C)C)c2c(c1O)C(=O)C1=C[C@@H]3C[C@H]4C(C)(C)O[C@@](C/C=C(\C)C(=O)O)(C3=O)[C@@]14O2
active: T-47D breast 1.27% | BT-549 breast -8.98% | SW-620 colon -34.6% | MCF7 breast -5.87% | HCT-116 colon -35.8% | HCC-2998 colon -87.1% | KM12 colon -18.4%

O=c1cc(-c2ccccc2)nc2sc(-c3c[nH]c4ccc(Br)cc34)nn12
inactive: T-47D breast 75.2% | BT-549 breast 108% | SW-620 colon 105% | MCF7 breast 67.9% | HCT-116 colon 103% | HCC-2998 colon 109% | KM12 colon 103%

C#C[C@]1(O)CC[C@H]2[C@@H]3CC=C4c5sc(-c6ccccn6)nc5CC[C@]4(C)[C@H]3CC[C@@]21C
inactive: T-47D breast 85.3% | BT-549 breast 59.8% | SW-620 colon 74.2% | MCF7 breast 49.3% | HCT-116 colon 62% | HCC-2998 colon 92.5% | KM12 colon 85.7%

CC1=C2C(=C[C@@](C)(COS(N)(=O)=O)[C@@H]2O)C(=O)[C@](C)(O)C12CC2
inactive: T-47D breast 71.8% | BT-549 breast 60.2% | SW-620 colon 85.3% | MCF7 breast 61.7% | HCT-116 colon 70% | HCC-2998 colon 61.7% | KM12 colon 99.5%

O=C(Nc1ccc(-c2nc(-c3cccc(O)c3)c(-c3ccnc(Br)c3)[nH]2)cc1)c1ccccc1
active: T-47D breast -6.8% | MCF7 breast 0.42%
inactive: BT-549 breast 40.6% | SW-620 colon 10.5% | HCT-116 colon 18.1% | HCC-2998 colon 26.3% | KM12 colon 12.9%

O=S(=O)(Nc1ccc(-c2nc(-c3cccc(O)c3)c(-c3ccnc(Br)c3)[nH]2)cc1)c1ccccc1
active: T-47D breast 1.01% | MCF7 breast 7.26%
inactive: BT-549 breast 51.9% | SW-620 colon 49.8% | HCT-116 colon 27% | HCC-2998 colon 32.4% | KM12 colon 21.5%

Cc1ccc(NC(=O)N[C@@H](Cc2cc(F)cc(F)c2)C(=O)NC2C(=O)N3CCC[C@H]3C(=O)N3CCCC[C@H]3C(=O)N[C@@H](C)C(=O)N3C[C@H](C)C[C@H]3C(=O)O[C@H]2C)c(F)c1 (some centres undefined)
inactive: T-47D breast 31.5% | BT-549 breast 28.7% | SW-620 colon 36.5% | MCF7 breast 15.5% | KM12 colon 38.7%
active: HCT-116 colon 9.88%

O=C(/C=C/c1cn(-c2ccccc2)nc1-c1ccc(Cl)cc1)c1cc2ccccc2oc1=O
inactive: T-47D breast 44.1% | BT-549 breast 92.5% | SW-620 colon 74% | MCF7 breast 33.9% | HCT-116 colon 25.4% | KM12 colon 80.3%

CCC(=O)Nc1ccc(-c2nc(-c3cccc(O)c3)c(-c3ccnc(Br)c3)[nH]2)cc1
inactive: T-47D breast 26.4% | BT-549 breast 74.1% | SW-620 colon 84.7% | MCF7 breast 13.3% | HCT-116 colon 55.9% | HCC-2998 colon 95.8% | KM12 colon 58.9%

CCCCSc1nnc(-c2ccc(-c3ccc(Cl)cc3)nc2C)o1
inactive: T-47D breast 92.8% | MDA-MB-435 melanoma 102% | SW-620 colon 101% | MCF7 breast 85.8% | HCT-116 colon 98% | HCC-2998 colon 100% | KM12 colon 103%

NS(=O)(=O)c1ccc(Nc2nc(N/N=C/c3ccc(F)cc3)nc(Nc3ccccc3)n2)cc1
inactive: T-47D breast 20.7% | BT-549 breast 67.2% | SW-620 colon 75.7% | MCF7 breast 28.6% | HCT-116 colon 44.7% | KM12 colon 30.9%

O=S(=O)(Nc1cc(Cl)c(F)c(Cl)c1)c1ccc(-c2cnc(C3CC3)o2)cc1
inactive: T-47D breast 29.8% | BT-549 breast 66.8% | SW-620 colon 23.8% | MCF7 breast 20.2% | HCT-116 colon 27.3% | HCC-2998 colon 67.4% | KM12 colon 26.1%

C#C[C@]1(O)CC[C@H]2[C@@H]3CC=C4c5sc(-c6cccc(F)c6)nc5CC[C@]4(C)[C@H]3CC[C@@]21C
inactive: T-47D breast 65.4% | BT-549 breast 96.3% | SW-620 colon 89.7% | MCF7 breast 66.7% | HCT-116 colon 80.6% | HCC-2998 colon 85.2% | KM12 colon 75.6%

O=C(C[n+]1ccnc2ccccc21)c1ccc(O)c(O)c1
inactive: T-47D breast 45% | BT-549 breast 51.7% | SW-620 colon 24% | MCF7 breast 12.5% | KM12 colon 82.3%
active: HCT-116 colon 7.08%

O=C(Nc1cccc(-c2nc(-c3ccc(NC(=O)c4cccnc4)cc3Cl)no2)c1)Nc1ccc(NC(=O)C2CC2)c(C(F)(F)F)c1
active: T-47D breast -51.1% | BT-549 breast -39.5% | SW-620 colon -59.9% | MCF7 breast -66.8% | HCT-116 colon -52.8% | HCC-2998 colon -69.6% | KM12 colon -63.9%

CNC(=O)c1cc(N2CCc3cc(NC(=O)Nc4ccc(Cl)c(Cl)c4)ccc32)ccn1
inactive: T-47D breast 63.4% | BT-549 breast 77% | SW-620 colon 114% | MCF7 breast 63.3% | HCT-116 colon 92.7% | HCC-2998 colon 98% | KM12 colon 30.4%

COc1ccc(-c2oc3cc(O)cc(O)c3c(=O)c2OC)cc1O
inactive: T-47D breast 22.6% | BT-549 breast 40.3% | SW-620 colon 29.6% | MCF7 breast 25.8% | HCT-116 colon 12.4% | KM12 colon 26.2%

CCN1C/C(=N\S(=O)(=O)c2ccccc2)N(CC)C1=S
inactive: T-47D breast 102% | BT-549 breast 97.3% | SW-620 colon 107% | MCF7 breast 97.3% | HCT-116 colon 91.5% | KM12 colon 103%

COc1ccc(OC)c(NC2=C(Cl)C(=O)C(C)=C(C)C2=O)c1
inactive: BT-549 breast 102% | SW-620 colon 98.8% | MCF7 breast 80.5% | HCT-116 colon 57.6% | HCC-2998 colon 108% | KM12 colon 93.8%
active: T-47D breast -5.07%

CN(c1ccc(Cl)cc1)S(=O)(=O)c1ccc(-c2cnc(C3CC3)o2)cc1
active: KM12 colon 8.94%
inactive: T-47D breast 58.9% | BT-549 breast 35.1% | SW-620 colon 25.8% | MCF7 breast 15% | HCT-116 colon 10.6% | HCC-2998 colon 22.7%

CCOC(=O)c1nn(-c2ccccc2)c(=O)c2c(N)c(C#N)c(-c3cccs3)cc12
inactive: T-47D breast 76.7% | BT-549 breast 107% | SW-620 colon 79.3% | MCF7 breast 74.6% | HCT-116 colon 52.8% | HCC-2998 colon 78.2% | KM12 colon 80.4%

CNC(=O)c1cc(Oc2ccc3nc(NC(=O)c4ccc(CN5CCN(C)CC5)c(C(F)(F)F)c4)sc3c2)ccn1
inactive: T-47D breast 38% | MDA-MB-435 melanoma 53.9% | SW-620 colon 11.4% | MCF7 breast 28.9% | HCT-116 colon 31.7% | HCC-2998 colon 70.5% | KM12 colon 46.8%

O=C1/C(=C/c2ccccc2[N+](=O)[O-])Oc2ccc(O)cc21
inactive: T-47D breast 44.2% | BT-549 breast 49.9% | HCC-2998 colon 73.3% | KM12 colon 64.2%
active: SW-620 colon -14.7% | MCF7 breast 6.93% | HCT-116 colon -20.5%
